This is an account of results in PubChem BioAssay (EPA / NIEHS).

The structures appear in SMILES notation. Calls of active or inactive are those of the source. Rule for the calls: active = hit-call score of the fitted dose curve at least 0.9, where 1 is the maximum; inactive = score below 0.9.

Assay [1] in a line: UKN5_HCS_SBAD2_cell_viability: Viability Assessment in the University of Konstanz (UKN) Leist Lab Neurite Outgrowth Assay in human iPSC-derived immature Dorsal Root Ganglia Neurons (UKN5) (AID 2284056). The method in brief: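 iPSC-derived immature peripheral neurons (SBAD2) seeded on Matrigel with CHIR99021, SU5402 and DAPT, dosed 1 h later for 24 h. Viability from Hoechst H-33342 and calcein-AM live staining, high-content imaging; bidirectional fit versus DMSO.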

A short description of assay [2]: UKN5_HCS_SBAD2_neurite_outgrowth: University of Konstanz (UKN) Leist Lab Neurite Outgrowth Assay in human iPSC-derived immature Dorsal Root Ganglia Neurons (UKN5) (AID 2284070). The settings on record: actives raise or lower the signal. The method in brief: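 Human iPSC-derived immature DRG neurons (SBAD2) on Matrigel with CHIR99021 (1.5 uM), SU5402 (5 uM), DAPT (5 uM); compounds added 1 h post-seeding for 24 h. Calcein-AM neurite area imaged; bidirectional fit vs DMSO.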

As for `CN1CCC[C@H]1c1cccnc1`, the result in assay [1] and in assay [2] was inactive.

For the compound `CC1=C(/C=C/C(C)=C/C=C/C(C)=C/C(=O)O)C(C)(C)CCC1`, the result in assay [1] and in assay [2] was inactive.
